Laboratory results reported in PubChem BioAssay (EPA / NIEHS).
Active and inactive are the calls of the source. Rule for the calls: active = hit-call score of the fitted dose curve at least 0.9, where 1 is the maximum; inactive = score below 0.9.

Tests used:
Conditions in all cases: mRNA level, 48 h; actives raise or lower the signal
[1] = read-out: Hypoxia-inducible factor 1-alpha (Homo sapiens) (UniProt Q16665); experiment: LTEA_HepaRG_HIF1A: Life Technologies and Expression Analysis (LTEA) Assay for Hypoxia-inducible factor 1 (HIF1A) Trancription factor using HepaRG (AID 2283503)
Method in brief: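 HIF1A transcript level read by qRT-PCR (ACTB, GAPDH, POLR2A normalization) after 48 h chemical exposure of HepaRG cultures. Eight half-log concentrations, top 100 uM, 0.5% DMSO vehicle, duplicates; bidirectional curve fit against DMSO baseline.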

[2] = read-out: 3-Hydroxy-3-Methylglutaryl-CoA Synthase 2 (HMGCS2), HMGCS2 (gene 3158); experiment: LTEA_HepaRG_HMGCS2: Life Technologies and Expression Analysis (LTEA) Assay for 3-Hydroxy-3-Methylglutaryl-CoA Synthase 2 (HMGCS2) using HepaRG (AID 2283504)
Method in brief: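 This steatosis marker was read as HMGCS2 mRNA change in HepaRG cells treated 48 h with up to 100 uM chemical. Normalisation used housekeeping genes; activity in either direction was fitted relative to 0.5% DMSO vehicle.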

[3] = read-out: HGF (gene 3082); experiment: LTEA_HepaRG_HGF: Life Technologies and Expression Analysis (LTEA) Assay for Hepatocyte Growth Facto (HGF) using HepaRG (AID 2283505)
Method in brief: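 Using HepaRG monolayers kept in 0.5% DMSO, chemicals were tested in duplicate over eight half-log concentrations from 100 uM for 48 h. Endpoint: HGF mRNA change relative to DMSO, normalized to ACTB/GAPDH/POLR2A.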

[4] = read-out: Insulin Like Growth Factor 1 (IGF1), IGF1 (gene 3479); experiment: LTEA_HepaRG_IGF1: Life Technologies and Expression Analysis (LTEA) Assay for Insulin Like Growth Factor 1 (IGF1) using HepaRG (AID 2283506)
Method in brief: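 Expression measured by TaqMan qRT-PCR on a Fluidigm array, with three housekeeping genes for normalisation, after 48 h treatment of HepaRG cells. Top concentration 100 uM with half-log steps, 0.5% DMSO vehicle, bidirectional fit.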

[5] = read-out: Intercellular Adhesion Molecule 1 (ICAM1), ICAM1 (gene 3383); experiment: LTEA_HepaRG_ICAM1: Life Technologies and Expression Analysis (LTEA) Assay for Intercellular Adhesion Molecule 1 (ICAM1) using HepaRG (AID 2283507)
Method in brief: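 Using the human liver line HepaRG, compounds are tested in duplicate over 48 h at concentrations up to 100 uM. Expression is determined by TaqMan qRT-PCR, normalized to endogenous controls, and analysed relative to 0.5% DMSO vehicle.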

[6] = read-out: Insulin-like growth factor-binding protein 1 (IGFBP1), IGFBP1 (gene 3484); experiment: LTEA_HepaRG_IGFBP1: Life Technologies and Expression Analysis (LTEA) Assay for Insulin-like growth factor-binding protein 1 (IGFBP1) using HepaRG (AID 2283508)
Method in brief: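 HepaRG, 48 h, 8 conc. (max 100 uM, half-log), duplicates, 0.5% DMSO. Readout: TaqMan qRT-PCR, ACTB/GAPDH/POLR2A normalisation. Fit: bidirectional vs DMSO.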

[7] = read-out: Interleukin 6 (IL6), IL6 (gene 3569); experiment: LTEA_HepaRG_IL6: Life Technologies and Expression Analysis (LTEA) Assay for Interleukin 6 (IL6) using HepaRG (AID 2283509)
Method in brief: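 Transcript levels, normalized to three housekeeping genes, were quantified by qRT-PCR after 48 h chemical treatment of HepaRG cells. Eight-point half-log series from 100 uM in 0.5% DMSO, duplicates. Fitted both directions against DMSO baseline.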

[8] = read-out: Interleukin 6 Receptor (IL6R), IL6R (gene 3570); experiment: LTEA_HepaRG_IL6R: Life Technologies and Expression Analysis (LTEA) Assay for Interleukin 6 Receptor (IL6R) using HepaRG (AID 2283510)
Method in brief: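 IL6R transcript level by qRT-PCR after 48 h chemical exposure (8-point, half-log, max 100 uM, 0.5% DMSO vehicle) of HepaRG cells in serum-free induction medium. Normalized to three housekeeping genes; curves fitted in both directions relative to DMSO.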

[9] = read-out: Potassium channel subfamily K member 1 (KCNK1), KCNK1 (gene 3775); experiment: LTEA_HepaRG_KCNK1: Life Technologies and Expression Analysis (LTEA) Assay for Potassium channel subfamily K member 1 (KCNK1) using HepaRG (AID 2283511)
Method in brief: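 KCNK1 transcript measured by TaqMan qRT-PCR against three housekeeping genes, after HepaRG cells were treated 48 h with eight half-log concentrations (top 100 uM, 0.5% DMSO). Curves fitted bidirectionally relative to vehicle.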

[10] = read-out: Lipase C (LIPC), LIPC (gene 3990); experiment: LTEA_HepaRG_LIPC: Life Technologies and Expression Analysis (LTEA) Assay for Lipase C (LIPC) using HepaRG (AID 2283514)
Method in brief: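 LIPC expression was quantified by qRT-PCR against three housekeeping genes (ACTB, GAPDH, POLR2A). Differentiated human HepaRG cells received eight half-log doses (top 100 uM, 0.5% DMSO) in duplicate for 48 h; fitting bidirectional relative to DMSO.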

[11] = read-out: Lipoprotein lipase (LPL), LPL (gene 4023); experiment: LTEA_HepaRG_LPL: Life Technologies and Expression Analysis (LTEA) Assay for Lipoprotein lipase (LPL) using HepaRG (AID 2283515)
Method in brief: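 LPL transcript levels quantified by TaqMan qRT-PCR against three housekeeping genes after 48 h chemical treatment of HepaRG cells. Eight-point half-log series from 100 uM in 0.5% DMSO, tested in duplicate; bidirectional fitting versus vehicle.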

[12] = read-out: MicroRNA 122 (MIR122), gene 406906; experiment: LTEA_HepaRG_MIR122: Life Technologies and Expression Analysis (LTEA) Assay for MicroRNA 122 (MIR122) using HepaRG (AID 2283516); note: the transcript read is the microRNA miR-122
Method in brief: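 Expression measured by microfluidic qRT-PCR with three housekeeping genes for normalisation, after 48 h treatment of HepaRG cultures. Eight concentrations (top 100 uM, half-log steps, 0.5% DMSO vehicle) in duplicate; gain or loss fitted relative to vehicle.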

[13] = read-out: matrix metalloproteinase-10 (MMP10), MMP10 (gene 4319); experiment: LTEA_HepaRG_MMP10: Life Technologies and Expression Analysis (LTEA) Assay for matrix metalloproteinase-10 (MMP10) using HepaRG (AID 2283517)
Method in brief: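 Expression measured by TaqMan qRT-PCR with ACTB/GAPDH/POLR2A normalisation after 48 h chemical exposure of HepaRG cells. Eight half-log concentrations, top 100 uM, 0.5% DMSO vehicle, duplicates; gain or loss fitted against vehicle.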

[14] = read-out: MYC, MYC (gene 4609); experiment: LTEA_HepaRG_MYC: Life Technologies and Expression Analysis (LTEA) Assay for MYC using HepaRG (AID 2283518)
Method in brief: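 Expression changes were scored by TaqMan qRT-PCR with ACTB, GAPDH and POLR2A normalization. Cultures in serum-free induction medium received duplicate 8-point concentration series, highest 100 uM, for 48 h; DMSO (0.5%) served as baseline.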

[15] = read-out: matrix metalloproteinase-3 (MMP3), MMP3 (gene 4314); experiment: LTEA_HepaRG_MMP3: Life Technologies and Expression Analysis (LTEA) Assay for matrix metalloproteinase-3 (MMP3) using HepaRG (AID 2283519)
Method in brief: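 Fluidigm-based TaqMan qRT-PCR, normalized to ACTB, GAPDH and POLR2A and fitted bidirectionally versus 0.5% DMSO, measured transcript levels. Treatment: duplicate 48 h exposures of HepaRG cells, ~100,000/well, to eight half-log concentrations topping at 100 uM.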

[16] = read-out: Paternally Expressed 10 (PEG10), PEG10 (gene 23089); experiment: LTEA_HepaRG_PEG10: Life Technologies and Expression Analysis (LTEA) Assay for Paternally Expressed 10 (PEG10) using HepaRG (AID 2283520);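 for AC50: PEG10 transcript by qRT-PCR normalised to ACTB GAPDH and POLR2A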
Method in brief: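 PEG10 transcript measured by Fluidigm qRT-PCR, normalized to three housekeeping genes, in HepaRG cells treated 48 h (highest 100 uM, half-log steps, 0.5% DMSO vehicle). Cells plated 48 h before switching to serum-free induction medium.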

[17] = read-out: Nuclear factor NF-kappa-B p105 subunit (Homo sapiens) (UniProt P19838); experiment: LTEA_HepaRG_NFKB1: Life Technologies and Expression Analysis (LTEA) Assay for Nuclear Factor Kappa B Subunit 1 (NFKB1) using HepaRG (AID 2283521)
Method in brief: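 Differentiated human HepaRG cells were exposed for 48 h in serum-free induction medium to eight concentrations (top 100 uM, half-log steps, 0.5% DMSO), in duplicate. NFKB1 mRNA was measured by TaqMan qRT-PCR, normalized to ACTB/GAPDH/POLR2A, and fitted bidirectionally against DMSO.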

[18] = read-out: Keratin 19 (KRT19), KRT19 (gene 3880); experiment: LTEA_HepaRG_KRT19: Life Technologies and Expression Analysis (LTEA) Assay for Keratin 19 (KRT19) using HepaRG (AID 2283512)
Method in brief: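 Readout is qRT-PCR of KRT19 mRNA, normalized to ACTB, GAPDH and POLR2A, from HepaRG cells treated 48 h with eight-point half-log dilutions topping at 100 uM. Activity in either direction is scored relative to 0.5% DMSO vehicle.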

[19] = read-out: JUN Transcription Factor, JUN (gene 3725); experiment: LTEA_HepaRG_JUN: Life Technologies and Expression Analysis (LTEA) Assay for JUN Transcription Factor using HepaRG (AID 2283513)
Method in brief: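 mRNA measured by TaqMan qRT-PCR after 48 h chemical exposure of HepaRG cultures; normalization to three housekeeping genes. Duplicate eight-point half-log curves from 100 uM in 0.5% DMSO; gain or loss fitted against DMSO baseline.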

Measured: AC50

Nuclear factor NF-kappa-B p105 subunit (Homo sapiens), sequence (P19838 whole entry, looked up): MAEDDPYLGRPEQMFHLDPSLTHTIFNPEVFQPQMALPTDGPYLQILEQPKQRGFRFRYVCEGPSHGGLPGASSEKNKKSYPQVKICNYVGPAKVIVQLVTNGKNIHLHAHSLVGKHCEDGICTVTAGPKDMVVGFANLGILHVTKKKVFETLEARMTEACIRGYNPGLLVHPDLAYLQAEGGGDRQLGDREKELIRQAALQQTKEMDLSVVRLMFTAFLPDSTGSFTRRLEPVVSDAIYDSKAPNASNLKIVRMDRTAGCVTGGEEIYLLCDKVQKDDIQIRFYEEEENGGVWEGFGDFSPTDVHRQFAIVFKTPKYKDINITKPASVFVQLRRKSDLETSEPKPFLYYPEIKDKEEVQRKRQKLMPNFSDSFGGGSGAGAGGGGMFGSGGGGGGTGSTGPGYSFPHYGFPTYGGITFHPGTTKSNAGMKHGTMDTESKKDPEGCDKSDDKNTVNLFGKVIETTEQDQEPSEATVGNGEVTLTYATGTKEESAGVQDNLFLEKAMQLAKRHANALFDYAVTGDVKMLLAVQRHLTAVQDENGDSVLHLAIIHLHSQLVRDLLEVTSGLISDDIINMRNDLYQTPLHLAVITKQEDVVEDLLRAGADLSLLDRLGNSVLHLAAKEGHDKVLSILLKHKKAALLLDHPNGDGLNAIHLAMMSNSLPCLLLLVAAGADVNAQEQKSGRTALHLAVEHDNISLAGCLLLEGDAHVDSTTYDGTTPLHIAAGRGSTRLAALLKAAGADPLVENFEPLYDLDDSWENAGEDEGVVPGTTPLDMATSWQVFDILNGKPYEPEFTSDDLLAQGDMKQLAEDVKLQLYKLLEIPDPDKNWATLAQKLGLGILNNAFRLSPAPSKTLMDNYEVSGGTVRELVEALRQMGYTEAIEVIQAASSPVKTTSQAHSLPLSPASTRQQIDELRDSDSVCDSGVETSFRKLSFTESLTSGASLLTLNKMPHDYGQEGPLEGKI
Hypoxia-inducible factor 1-alpha (Homo sapiens), sequence (Q16665 whole entry, looked up): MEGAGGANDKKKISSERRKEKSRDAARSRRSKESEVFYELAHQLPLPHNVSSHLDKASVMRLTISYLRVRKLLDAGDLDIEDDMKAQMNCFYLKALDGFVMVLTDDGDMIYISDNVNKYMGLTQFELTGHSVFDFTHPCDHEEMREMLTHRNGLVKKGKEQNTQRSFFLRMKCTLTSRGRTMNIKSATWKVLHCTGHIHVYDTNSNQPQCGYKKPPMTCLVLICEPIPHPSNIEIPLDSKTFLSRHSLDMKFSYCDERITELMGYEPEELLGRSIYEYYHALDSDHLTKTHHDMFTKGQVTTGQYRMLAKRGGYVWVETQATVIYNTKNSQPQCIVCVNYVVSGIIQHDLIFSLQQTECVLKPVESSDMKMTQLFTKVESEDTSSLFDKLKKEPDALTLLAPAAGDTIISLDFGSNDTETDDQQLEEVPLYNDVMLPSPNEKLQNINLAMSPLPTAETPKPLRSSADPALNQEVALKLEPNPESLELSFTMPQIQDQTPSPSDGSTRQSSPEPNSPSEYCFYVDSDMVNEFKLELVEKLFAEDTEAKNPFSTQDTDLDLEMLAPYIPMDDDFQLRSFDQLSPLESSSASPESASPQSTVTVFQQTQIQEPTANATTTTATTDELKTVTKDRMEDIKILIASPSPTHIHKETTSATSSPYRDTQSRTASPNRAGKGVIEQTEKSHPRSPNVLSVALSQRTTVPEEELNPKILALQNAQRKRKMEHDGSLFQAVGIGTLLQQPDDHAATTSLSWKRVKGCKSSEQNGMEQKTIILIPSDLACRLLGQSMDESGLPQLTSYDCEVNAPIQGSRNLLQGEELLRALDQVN

O=C(Nc1ccccc1)c1ccccc1I
active: [4] 19.1 µM | [6] 34.8 µM | [10] 50 µM | [12] 50 µM | [14] 41.6 µM | [16] 31.2 µM
not listed: [18] | [19]
inactive: all other assays above

CS(=O)(=O)NC(=O)c1cc(Oc2ccc(C(F)(F)F)cc2Cl)ccc1[N+](=O)[O-]
active: [2] 7.76 µM | [16] 31 µM
not listed: [17] | [18] | [19]
inactive: all other assays above

O=C1CCCO1
active: [2] 50 µM | [11] 50 µM | [15] 83.1 µM
not listed: [1] | [12] | [17]
inactive: all other assays above

Cc1ccc(N=C=O)cc1N=C=O
active: [2] 68.7 µM | [5] 24 µM | [6] 29.4 µM | [7] 73.5 µM | [10] 50 µM | [11] 3.41 µM | [13] 27 µM | [14] 19.3 µM | [16] 12.4 µM
inactive: [3] | [4] | [8] | [9] | [19] | [15] | [17]

Nc1ccc(Oc2ccc(N)cc2)cc1
not listed: [12] | [18] | [19]
inactive: all other assays above

CN(C)[C@@H]1C(=O)C(C(N)=O)=C(O)[C@@]2(O)C(=O)C3=C(O)c4c(O)cccc4[C@@](C)(O)[C@H]3C[C@@H]12
not listed: [1] | [12] | [19]
inactive: all other assays above

O=C(N[C@H](c1ccccc1)[C@@H]1CN2CCC1CC2)c1c(Cl)ccc(C(F)(F)F)c1Cl
active: [2] 72.8 µM | [4] 46.2 µM | [5] 66.6 µM | [6] 34.8 µM | [7] 74.8 µM | [9] 59.7 µM | [19] 82.4 µM | [11] 11.1 µM | [12] 46.2 µM | [13] 69.4 µM | [14] 68.4 µM | [15] 73.6 µM | [16] 26.8 µM | [17] 71.5 µM
inactive: [3] | [8] | [10]
